High-throughput results from PubChem.
Calb biofilm kill: clotrimazole potentiators killing Candida biofilms, primary screen, with clotrimazole, Alamar Blue | C. albicans biofilm + clotrimazole | inhibition, % at 6 µM | 85,000 tested, 0.14% active;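 active = inhibition above 20%; inactive = inhibition below 20%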;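 note: preformed 24 hr biofilms exposed to compound for 48 hr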
ERa SRC1 inh: ERα–SRC-1 coactivator interaction inhibitors, primary screen, biochemical, TR-FRET, ERα LBD, estradiol-bound; Estrogen receptor (Homo sapiens), P03372; TR-FRET ER-alpha LBD / SRC-1 peptide; inhibition, % at 25.6 µM; 86,000 tested, 1.7% active; AID 629, 2007; in the data active = inhibition above about 50%
ERa coact pot: enhancers of ERα–SRC-1 coactivator binding, primary screen, biochemical, TR-FRET, ERα LBD, low estradiol. Estrogen receptor (Homo sapiens), P03372. AID 639, 2007. TR-FRET ERalpha-LBD/SRC-Cy5 coactivator binding, 2 h; 100 = basal binding, no effect. coactivator binding (% of control), % at 25.6 µM. 86,000 tested, 1.3% active; in the data active = activity above about 200%;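 note: binding measured in presence of low estradiol as agonist stimulus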
EphB4 antag: EphB4-ephrin-B2 interaction antagonists, primary screen, biochemical, TNYL-RAW peptide probe, fluorescence polarization; inhibition, % at 7 µM; EphB4 LBD / TNYL-RAW-Alexa532 peptide; 97,000 tested, 0.15% active; Ephrin type-B receptor 4 (Homo sapiens), P54760;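 active = inhibition above the screen-wide mean inhibition plus 3 SD, cut at about 15% in these data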
Target sequence (P54760 whole entry, looked up, the tested form may be a part): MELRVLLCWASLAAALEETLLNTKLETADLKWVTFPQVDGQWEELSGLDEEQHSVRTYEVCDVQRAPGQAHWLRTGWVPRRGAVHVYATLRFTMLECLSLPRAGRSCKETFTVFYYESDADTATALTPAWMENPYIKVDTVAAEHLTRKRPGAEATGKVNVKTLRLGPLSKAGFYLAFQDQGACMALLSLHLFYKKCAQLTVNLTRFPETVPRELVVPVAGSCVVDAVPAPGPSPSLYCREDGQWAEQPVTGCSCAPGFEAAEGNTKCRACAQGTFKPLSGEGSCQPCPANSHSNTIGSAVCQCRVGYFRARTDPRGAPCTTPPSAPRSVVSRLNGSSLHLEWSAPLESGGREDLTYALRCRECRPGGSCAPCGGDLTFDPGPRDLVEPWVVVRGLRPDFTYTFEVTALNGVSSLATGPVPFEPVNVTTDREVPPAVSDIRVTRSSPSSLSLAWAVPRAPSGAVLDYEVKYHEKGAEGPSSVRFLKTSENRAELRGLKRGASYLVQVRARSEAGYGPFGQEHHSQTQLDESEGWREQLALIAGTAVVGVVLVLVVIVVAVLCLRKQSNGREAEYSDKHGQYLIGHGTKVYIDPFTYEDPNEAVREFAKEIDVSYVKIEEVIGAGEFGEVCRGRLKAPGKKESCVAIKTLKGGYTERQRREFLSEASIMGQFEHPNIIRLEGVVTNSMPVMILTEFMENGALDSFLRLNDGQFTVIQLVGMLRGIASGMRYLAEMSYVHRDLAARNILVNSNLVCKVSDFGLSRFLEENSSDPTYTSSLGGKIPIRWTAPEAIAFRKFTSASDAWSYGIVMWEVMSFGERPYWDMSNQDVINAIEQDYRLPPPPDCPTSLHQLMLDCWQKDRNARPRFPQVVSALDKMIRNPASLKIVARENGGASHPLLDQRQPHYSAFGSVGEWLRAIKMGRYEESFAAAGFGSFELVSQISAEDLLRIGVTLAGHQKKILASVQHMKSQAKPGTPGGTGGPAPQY
MT1-MMP txn act: MT1-MMP promoter reporter activation – cell-based, luciferase luminescence, primary screen; activation factor at 10 µM; AID 750, 2007; 86,000 tested, 0.16% active; HT1080 MT1-MMP promoter luciferase reporter, overnight; hits give high values;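 active = activation factor of at least 2 for MT1-MMP transcription at 10 µM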
ERb SRC1 inh: inhibitors of ERβ-SRC1 coactivator interaction, primary screen, biochemical, TR-FRET, ERβ LBD, SRC-1 peptide | Estrogen receptor beta (Homo sapiens), Q92731 | TR-FRET ER-beta LBD / SRC1-Cy5 peptide binding; receptor agonist-loaded with 1 µM estradiol | inhibition, % at 25.6 µM | 86,000 tested, 1.3% active | AID 633, 2007;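 active = compounds whose percent inhibition of the receptor-coactivator binding signal exceeds about 50% in the single-dose screen, limit read from the data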
Numbers stand for hits; [ ] = remark or other dose. Sampled rows, rich in hits. Any-hit rate of the full collection: about 3.2%.

Results for CCN(CC)C(=O)C1CC(=O)N(c2ccc(F)c(Cl)c2)C1 (stereo not drawn) ?
Calb biofilm kill: inactive; ERa SRC1 inh: inactive; ERa coact pot: inactive; EphB4 antag: inactive; MT1-MMP txn act: inactive; ERb SRC1 inh: 67[fluorescence artefact?]

What do the screens show for `O=C(CSc1nnnn1-c1ccc2c(c1)OCCO2)N1CCc2ccccc21`?
Calb biofilm kill: inactive; ERa SRC1 inh: inactive; ERa coact pot: inactive; EphB4 antag: inactive; MT1-MMP txn act: inactive; ERb SRC1 inh: inactive

What do the screens show for `Cc1nn(C)c(C)c1N=Cc1c(O)ccc2ccccc12`?
Calb biofilm kill: inactive; ERa SRC1 inh: inactive; ERa coact pot: inactive; EphB4 antag: inactive; MT1-MMP txn act: inactive; ERb SRC1 inh: 67.6[fluorescence artefact?]

Results for Cc1ccc(Cn2c(N)c(S(=O)(=O)c3cccs3)c3nc4ccccc4nc32)cc1 ?
EphB4 antag: inactive

What do the screens show for `CC(=O)/C(=N/Nc1cccc(C)c1)N1CCOCC1`?
EphB4 antag: inactive

How did Nc1nc(NC(=O)Cc2ccccc2)nn1-c1ccccc1 do in these assays?
Calb biofilm kill: inactive; ERa SRC1 inh: inactive; ERa coact pot: inactive; MT1-MMP txn act: inactive; ERb SRC1 inh: inactive

Results for CCOC(=O)c1[nH]c(C)c(/C(O)=C2\C(=O)C(=O)N(CCN(C)C)C2c2cccc(OC)c2OC)c1C (stereo not drawn) ?
Calb biofilm kill: inactive; ERa SRC1 inh: inactive; ERa coact pot: 599[fluorescence artefact?]; EphB4 antag: inactive; MT1-MMP txn act: inactive; ERb SRC1 inh: inactive

What do the screens show for `CC(C)(C)c1ccc(-c2nnc3sc(-c4ccccn4)nn23)cc1`?
Calb biofilm kill: inactive; ERa SRC1 inh: inactive; ERa coact pot: 262; EphB4 antag: inactive; MT1-MMP txn act: inactive; ERb SRC1 inh: inactive

What do the screens show for `O=C(NCc1nc2ccccc2[nH]1)[C@H]1C[C@@H]1[C@H](NP(=O)(c1ccccc1)c1ccccc1)c1ccccc1`?
MT1-MMP txn act: inactive

Results for O=[N+]([O-])c1ccc(Nc2nc(N/N=C\c3ccc4c(c3)OCO4)nc(N3CCCCC3)n2)cc1 ?
EphB4 antag: inactive

How did COc1ccc(N/C=C(\C#N)c2nc3ccccc3n2C)c(OC)c1 do in these assays?
Calb biofilm kill: inactive; ERa SRC1 inh: inactive; ERa coact pot: inactive; EphB4 antag: inactive; MT1-MMP txn act: inactive; ERb SRC1 inh: inactive

What do the screens show for `CCOC(=O)C1C2C=CC3(CN(C4CCCC4)C(=O)C13)O2` (stereo not drawn)?
Calb biofilm kill: inactive; ERa SRC1 inh: inactive; ERa coact pot: inactive; MT1-MMP txn act: inactive; ERb SRC1 inh: inactive

What do the screens show for `Cc1ccc(-c2nc(NC(=O)CSc3nnc4scc(-c5ccccc5)n34)ns2)cc1`?
Calb biofilm kill: inactive; ERa SRC1 inh: inactive; ERa coact pot: 203[fluorescence artefact?]; MT1-MMP txn act: inactive; ERb SRC1 inh: inactive

What do the screens show for `COc1ccccc1C(=O)Oc1ccc(C(C)C)cc1`?
Calb biofilm kill: 58; ERa SRC1 inh: inactive; ERa coact pot: inactive; EphB4 antag: inactive; MT1-MMP txn act: inactive; ERb SRC1 inh: inactive

What do the screens show for `Cc1cc(NC(=O)CSc2nnc(-c3ccco3)o2)no1`?
Calb biofilm kill: inactive; ERa SRC1 inh: inactive; ERa coact pot: 255[fluorescence artefact?]; EphB4 antag: inactive; MT1-MMP txn act: inactive; ERb SRC1 inh: inactive

How did Cc1ccc(C(=O)Nc2onc(C)c2C#N)cc1 do in these assays?
EphB4 antag: inactive

Results for COc1ccc(-c2nc(C#N)c(NCc3ccc(C)cc3)o2)cc1OC ?
Calb biofilm kill: inactive; ERa SRC1 inh: inactive; ERa coact pot: inactive; EphB4 antag: inactive; MT1-MMP txn act: inactive; ERb SRC1 inh: inactive

Results for C=CCOc1ccc(C2C(C(=O)c3ccco3)=C(O)C(=O)N2Cc2cccnc2)cc1 (stereo not drawn) ?
Calb biofilm kill: inactive; ERa SRC1 inh: inactive; ERa coact pot: inactive; EphB4 antag: inactive; MT1-MMP txn act: inactive; ERb SRC1 inh: inactive

What do the screens show for `N#CC(c1ccccc1)(c1ncc(C(F)(F)F)cc1Cl)N1CCOCC1` (stereo not drawn)?
EphB4 antag: inactive

What do the screens show for `COc1cc(C(c2sc3nc(C)nn3c2O)N2CCN(c3ccccc3)CC2)cc(OC)c1OC` (stereo not drawn)?
Calb biofilm kill: inactive; ERa SRC1 inh: 83.2[fluorescence artefact?]; ERa coact pot: inactive; MT1-MMP txn act: inactive; ERb SRC1 inh: inactive

How did Cc1cccc(OCC(=O)Nc2nonc2NC(=O)COc2cccc(C)c2)c1 do in these assays?
Calb biofilm kill: inactive; ERa SRC1 inh: 72[fluorescence artefact?]; ERa coact pot: inactive; EphB4 antag: inactive; MT1-MMP txn act: inactive; ERb SRC1 inh: 52[fluorescence artefact?]

How did COc1ccc2nc(NC(=O)Cc3cccs3)sc2c1 do in these assays?
Calb biofilm kill: inactive; ERa SRC1 inh: inactive; ERa coact pot: inactive; EphB4 antag: inactive; MT1-MMP txn act: inactive; ERb SRC1 inh: inactive

Results for O=C(c1cc2nc3c(c(C(F)(F)F)n2n1)CCc1ccccc1-3)N1CCN2CCCC2C1 (stereo not drawn) ?
Calb biofilm kill: inactive; ERa SRC1 inh: inactive; ERa coact pot: inactive; MT1-MMP txn act: inactive; ERb SRC1 inh: inactive

Results for Cc1ccc(-c2nnc(CSc3nc4cc5c(cc4cc3C)OCO5)o2)cc1 ?
Calb biofilm kill: inactive; ERa SRC1 inh: 77[fluorescence artefact?]; ERa coact pot: 206[fluorescence artefact?]; EphB4 antag: inactive; MT1-MMP txn act: inactive; ERb SRC1 inh: 60

Results for Cc1ccc(C)c(Cn2c(C(=O)OC(C)C)cc3c2ccn3C)c1 ?
Calb biofilm kill: inactive; ERa SRC1 inh: inactive; ERa coact pot: inactive; EphB4 antag: inactive; MT1-MMP txn act: inactive; ERb SRC1 inh: inactive

Results for CN(/N=C/c1cccnc1)c1cnn(-c2ccc(F)c(Cl)c2)c(=O)c1Cl ?
Calb biofilm kill: inactive; ERa SRC1 inh: 61; ERa coact pot: inactive; EphB4 antag: inactive; MT1-MMP txn act: inactive; ERb SRC1 inh: inactive

What do the screens show for `O=C(COc1ccccc1)Nc1ccc(Cl)c(-c2nc3ncccc3o2)c1`?
Calb biofilm kill: inactive; ERa SRC1 inh: 50; ERa coact pot: 226[fluorescence artefact?]; EphB4 antag: inactive; MT1-MMP txn act: inactive; ERb SRC1 inh: inactive

How did COc1cc(NC(=O)CCNC(=O)Cn2cnc3ccccc3c2=O)cc(OC)c1OC do in these assays?
Calb biofilm kill: inactive; ERa SRC1 inh: 83.1[fluorescence artefact?]; ERa coact pot: inactive; EphB4 antag: inactive; MT1-MMP txn act: inactive; ERb SRC1 inh: inactive

What do the screens show for `CCCCOC(=O)Cn1c2ccc(OC)cc2c2nc3ccccc3nc21`?
Calb biofilm kill: inactive; ERa SRC1 inh: 53[fluorescence artefact?]; ERa coact pot: 227[fluorescence artefact?]; EphB4 antag: inactive; MT1-MMP txn act: inactive; ERb SRC1 inh: inactive

Results for COC(=O)[C@@]1(Cc2ccccc2)[C@H]2c3cc(C(=O)N(C)C)n(Cc4ccc(S(C)(=O)=O)cc4)c3C[C@H]2CN1C(=O)c1ccccc1 ?
MT1-MMP txn act: inactive
